Bioassay records deposited in PubChem BioAssay by National Center for Advancing Translational Sciences (NCATS).
The full list was thinned out, with hits kept by preference.
AmpC inh detg: blocks E. coli AmpC beta-lactamase in detergent assay; P00811; AmpC hydrolysis of nitrocefin, absorbance 480 nm, 0.01% Triton; 370,000 compounds, 0.041% hits; Potency, µM (series often up to 114 µM), for inactives: top-dose activity change, negative = inhibition, hits mostly inhibitors; AID 485294;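 note: 0% = no-compound wells and -100% = no-enzyme wells; nearly all actives have a fitted effect of over 25% in size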
Target sequence (P00811 whole entry, looked up): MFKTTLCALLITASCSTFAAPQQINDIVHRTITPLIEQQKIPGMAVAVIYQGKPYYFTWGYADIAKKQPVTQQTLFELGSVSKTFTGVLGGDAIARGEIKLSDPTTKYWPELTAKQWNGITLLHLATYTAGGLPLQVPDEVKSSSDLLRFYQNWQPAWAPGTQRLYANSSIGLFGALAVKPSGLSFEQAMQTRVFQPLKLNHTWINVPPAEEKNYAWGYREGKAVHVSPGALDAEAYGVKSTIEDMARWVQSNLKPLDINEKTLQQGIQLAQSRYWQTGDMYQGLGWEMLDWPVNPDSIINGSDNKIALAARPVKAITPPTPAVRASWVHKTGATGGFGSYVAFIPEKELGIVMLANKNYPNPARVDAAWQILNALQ
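20 mM phosphate pH 7.0 + 0.01% (detergent screen) or 0.0001% Triton X-100; 5.3 nM AmpC reagent; cpd preinc 15 min RT; nitrocefin (800 uM stock) to start; A480 q20 s × 4 min; Activity was normalised to no-enzyme and no-compound control wells.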
AmpC no deterg: blocks E. coli AmpC beta-lactamase in detergent-free assay | Potency, µM (doses to about 57.1 µM), for the others: at the top dose activity change, negative = inhibition, usual class: inhibitors | AID 485341 | P00811 | AmpC nitrocefin hydrolysis, absorbance 480 nm, 0.0001% Triton | 330,000 compounds, 0.52% hits;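 note: plate controls were no compound for no effect and no enzyme for full effect; nearly all actives have a fitted effect of over 20% in size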
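20 mM phosphate pH 7.0 + 0.01% (detergent screen) or 0.0001% Triton X-100; 5.3 nM AmpC reagent; cpd preinc 15 min RT; nitrocefin (800 uM stock) to start; A480 q20 s × 4 min; Activity was normalised to no-enzyme and no-compound control wells.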
* hit, by the source's call; u = inconclusive; x = not tested or not shown; ! = not confirmed by another sample; [ ] = another dose, or the depositor's remark. Calls come from the whole dose curve; as a rule, active = well fitted curve in the direction sought with a large enough effect; inconclusive = small, poorly fitted or top-dose-only effect, or another doubt; inactive = no such curve, though single readings can be large; an effect the other way counts as inactive or inconclusive. Potency is the fitted concentration of half-maximal effect.

SMILES	AmpC inh detg	AmpC no deterg
Nc1cc([N+](=O)[O-])ccc1Nc1ccc(O)cc1	1.1%	31.6µM*
Cc1nn(CC(=O)NC2C(=O)N3C(C(=O)O)=C(CSc4nnnn4C)CSC23)cc1Br (stereo not given)	-1.0%	-10.4%
N[C@@H](Cc1cc(I)c(Oc2ccc(O)c(I)c2)c(I)c1)C(=O)O	u	3.16µM*!
O=c1c(C/C=C/c2ccccc2)c(O)ccn1CCc1c[nH]c2ccccc12	-5.6%	-6.5%[2.29 µM]
CCOC(=O)c1ccc(NC(=O)CCCc2nc(-c3ccccc3Cl)no2)cc1	0.1%	x
COc1ccccc1NC(=S)N=Nc1c(O)[nH]c2ccc(Br)cc12	5.3%	-35.3%
O=C(COC(=O)c1ccccc1Nc1ccccc1)Nc1ccccc1	u	7.08µM*
CCCN1CCN(c2ncc3c(n2)CCN(Cc2ccc(OC)c(OC)c2OC)C3)CC1	9.2%	x
COc1ccc(NC(=O)c2nnn(Cc3ccc(Br)cc3F)c2N)c(OC)c1	-7.9%	x
O=C(Nc1cccc(Cl)c1)c1ccc2c(c1)OCCO2	u	-29.2%
CC1=C(C(=O)Nc2ccc(C)c(C)c2)C2(CCCCCC2)OC1=O	7.7%	x
COc1ccc(C(=O)Nc2ccccc2)cc1NC(=O)c1ccc([N+](=O)[O-])cc1	-8.7%	17.8µM*
CCOC(=O)CN1CC23C=CC(O2)C(C(=O)Nc2ccc(C(C)=O)cc2)C3C1=O (stereo not given)	u	1.12µM*
Cc1ccc(N=Cc2cc3c(cc2O)OC(N)=C(C#N)C3c2ccccc2)cc1 (stereo not given)	-17.1%	20µM*
COc1ccccc1OC(C)C(=O)Nc1ccc(-c2nc3ccccc3s2)cc1 (stereo not given)	22.2%	x
Cc1c(O)nc(SCC(=O)Nc2ccc3c4c(cccc24)CC3)n(-c2ccc(F)cc2)c1=O	-3.4%	28.2µM*
Cc1ccc2[nH]c3c(NCCN4CCOCC4)ncnc3c2c1	-0.2%	-23.1%
CCC(Sc1nc(=O)cc(N)n1CCc1ccccc1)C(=O)Nc1cc(C)on1 (stereo not given)	u	2.82µM*
CCNc1c([N+](=O)[O-])c(=O)oc2ccccc12	-0.2%	-21.5%
CC(=O)N1CCc2cc(S(=O)(=O)NC(Cc3ccccc3)C(=O)Nc3cccc(C)c3)ccc21 (stereo not given)	0.0%	x
CCC(=O)N1CCc2cc(Br)cc(S(=O)(=O)N3CCC(C(=O)Nc4ccccc4F)CC3)c21	16.7%	x
O=C1NC(=Nc2ccccc2)S/C1=C\C=C\c1ccco1	-2.4%	14.1µM*
CC(=O)N1CCN(c2ccc(Nc3ncnc4c3oc3ccccc34)cc2)CC1	-9.5%	103.7%
Cc1ccc(Cn2c(SCC(=O)NCc3ccccc3Cl)nc3ccsc3c2=O)cc1	2.7%	x
O=C(COC(=O)C1CC1)c1c[nH]c2ccccc12	u	-8.2%
SMILES	AmpC inh detg	AmpC no deterg
Cc1ccc(NC2=C(Cl)C(=O)OC2OC(=O)c2ccc(C)cc2)cc1 (stereo not given)	8.91µM*	-47.1%
COc1ccc(NC(=O)c2cc3c([nH]c4ccccc43)c(C)n2)cc1	-7.1%	8.91µM*
Fc1ccccc1/C=N/n1cc(-c2ccccc2)[nH]c1=S	2.6%	-58.4%
COc1ccc(NC(=O)c2cc3ccccc3o2)c(OC)c1	8.5%	x
COc1cccc(NC2=C(Cl)C(=O)OC2OC(=O)c2ccco2)c1 (stereo not given)	-1.0%	-37.9%
COc1ccc(NC(=O)CSc2c3c(nc4ccc(Cl)cc24)CCCC3)cc1Cl	3.5%	x
N=C1/C(=C/c2ccc(-c3cccc(C(=O)O)c3)o2)C(=O)N=C2SC(CC(=O)N3CCOCC3)=NN12	-1.3%	-6.1%
O=C(Nc1cc(Sc2ccccn2)cc([N+](=O)[O-])c1)c1ccc(Cl)cc1	-2.5%	31.6µM*
COC(=O)c1ccc(NC2=C(Cl)C(=O)OC2OC(=O)c2ccccc2)cc1 (stereo not given)	10µM*	4.47µM*
NS(=O)(=O)c1ccc(Nc2nc(-c3ccc(F)cc3)cs2)cc1	5.0%	-39.3%
Fc1ccc(C2CC(c3ccccc3)n3ncnc3N2)cc1 (stereo not given)	-1.5%	-14.2%
Cc1cccc(NC(=S)N=Nc2c(O)[nH]c3ccccc23)c1	u	31.6µM*
CC(C)(C)OC(=O)N1CCC(c2c(C(=O)N3CCN(c4ccccc4F)CC3)cnn2-c2ccccc2Cl)CC1	-2.8%	x
COCCCN(C(=S)NC(=O)c1ccc(Br)cc1)c1c(N)n(Cc2ccccc2)c(=O)[nH]c1=O	-1.6%	5.62µM*
CN(C)S(=O)(=O)c1cccc(NC(=S)NNC(=O)c2cc3ccccc3cc2O)c1	-1.4%	25.1µM*
O=C(NCc1cccs1)c1ccc2c(c1)N(Cc1ccccc1Cl)C(=O)c1ccccc1S2	2.8%	x
COc1ccc(-n2c(SCc3ccccc3)nc3c([nH]c4ccccc43)c2=O)cc1	5.7%	x
